Calls of active or inactive are those of the source. How the source made its calls: active means hit-call score of the fitted dose curve at least 0.9, where 1 is the maximum; inactive means score below 0.9.
assay: APR_HepG2_CellLoss_72hr: Apredica 72-hour HepG2 Assay for Cell Loss (AID 2282915); settings: high-content imaging
Summary of the method: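 HepG2 cells exposed 72 h to compound at 0.39–200 uM (10 concentrations, duplicate) in 0.5% DMSO. Fixed with 3.7% formaldehyde and Hoechst 33342-stained. Imaged at 20x; nuclear count gives cell number, fitted bidirectionally versus DMSO.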

| SMILES | outcome | AC50 |
| --- | --- | --- |
| CCn1nc(C)c2c1C(=O)NCC(c1ccc(O)cc1)=N2 | inactive | – |
| NC(=O)NN=Cc1ccc([N+](=O)[O-])o1 | – | 67.8 µM (active) |
| Cn1c(=O)c2[nH]cnc2n(C)c1=O | inactive | – |
| c1ccc2cc3ccccc3cc2c1 | – | 139 µM (active) |
| c1ccc2ncccc2c1 | inactive | – |
| CCCCOC(=O)c1ccccc1 | inactive | – |
| CCCCCCCCN(C)C | inactive | – |
| CCCCC(CC)C(=O)OCCOCCOCCOC(=O)C(CC)CCCC (stereo not given) | – | 89.8 µM (active) |
| C[C@]12C=CC(=O)C=C1CC[C@H]1[C@@H]3C[C@@H](O)[C@](O)(C(=O)CO)[C@@]3(C)C[C@H](O)[C@@]12F | inactive | – |
| O=C(O)c1cccc(C[C@@H]2COc3ccc(OCc4nc5cc(F)ccc5s4)cc3[C@@H]2O)c1 | – | 63.7 µM (active) |
| OC(Cn1cncn1)(Cn1cncn1)c1ccc(F)cc1F | inactive | – |
| OCCOCCOCCO | inactive | – |
| CCCCN1C(=O)[C@@H]([C@H](O)C2CCCCC2)NC(=O)C12CCN(Cc1ccc(Oc3ccc(C(=O)O)cc3)cc1)CC2 | – | 48.1 µM (active) |

assay: APR_HepG2_P-H2AX_72hr: Apredica 72-hour HepG2 Assay for H2AX Phosphorylation (AID 2282916); settings: imaging, actives raise or lower the signal;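 further: phospho-histone H2A.x immunostain intensity per cell marking DNA damage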
Summary of the method: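 HepG2 human liver cells were exposed for 72 hr to compounds at 0.39–200 uM (10 concentrations, duplicate per plate) in 0.5% v/v DMSO. Fixed, permeabilized cells were immunolabeled for phospho-histone H2A.x with Hoechst 33342 and imaged by HCS fluorescence; bidirectional fit versus DMSO.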

| SMILES | outcome | AC50 |
| --- | --- | --- |
| CCn1nc(C)c2c1C(=O)NCC(c1ccc(O)cc1)=N2 | inactive | – |
| NC(=O)NN=Cc1ccc([N+](=O)[O-])o1 | – | 77.3 µM (active) |
| Cn1c(=O)c2[nH]cnc2n(C)c1=O | inactive | – |
| c1ccc2cc3ccccc3cc2c1 | – | 112 µM (active) |
| c1ccc2ncccc2c1 | inactive | – |
| CCCCOC(=O)c1ccccc1 | inactive | – |
| CCCCCCCCN(C)C | inactive | – |
| CCCCC(CC)C(=O)OCCOCCOCCOC(=O)C(CC)CCCC (stereo not given) | inactive | – |
| C[C@]12C=CC(=O)C=C1CC[C@H]1[C@@H]3C[C@@H](O)[C@](O)(C(=O)CO)[C@@]3(C)C[C@H](O)[C@@]12F | inactive | – |
| O=C(O)c1cccc(C[C@@H]2COc3ccc(OCc4nc5cc(F)ccc5s4)cc3[C@@H]2O)c1 | – | 97.3 µM (active) |
| OC(Cn1cncn1)(Cn1cncn1)c1ccc(F)cc1F | inactive | – |
| OCCOCCOCCO | inactive | – |
| CCCCN1C(=O)[C@@H]([C@H](O)C2CCCCC2)NC(=O)C12CCN(Cc1ccc(Oc3ccc(C(=O)O)cc3)cc1)CC2 | – | 46.4 µM (active) |

assay: APR_HepG2_MitoMembPot_72hr: Apredica 72-hour HepG2 Assay for Mitochondrial Membrane Potential (AID 2282917); settings: imaging, actives raise or lower the signal
Summary of the method: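 HepG2 cells dosed 72 hr with compound at 0.39–200 uM in duplicate, 0.5% v/v DMSO final. Mitochondria stained with 250 nM MitoTracker Red CMXRos for 30 min before formaldehyde fixation, imaged by high-content fluorescence; bidirectional fit versus DMSO.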

| SMILES | outcome |
| --- | --- |
| NC(=O)NN=Cc1ccc([N+](=O)[O-])o1 | inactive |
| Cn1c(=O)c2[nH]cnc2n(C)c1=O | inactive |
| c1ccc2ncccc2c1 | inactive |
| CCCCCCCCN(C)C | inactive |
| C[C@]12C=CC(=O)C=C1CC[C@H]1[C@@H]3C[C@@H](O)[C@](O)(C(=O)CO)[C@@]3(C)C[C@H](O)[C@@]12F | inactive |
| OC(Cn1cncn1)(Cn1cncn1)c1ccc(F)cc1F | inactive |

assay: APR_HepG2_MitoticArrest_72hr: Apredica 72-hour HepG2 Assay for Mitotic Arrest (AID 2282918); settings: high-content imaging, actives raise or lower the signal
Summary of the method: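 HepG2, 72 hr exposure, 0.39–200 uM in duplicate, 0.5% v/v DMSO final. Formaldehyde-fixed, Triton-permeabilized, anti-phospho-histone H3/FITC plus Hoechst. ArrayScan imaging at 20x; curves fit bidirectionally against DMSO baseline.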

| SMILES | outcome | AC50 |
| --- | --- | --- |
| CCn1nc(C)c2c1C(=O)NCC(c1ccc(O)cc1)=N2 | inactive | – |
| NC(=O)NN=Cc1ccc([N+](=O)[O-])o1 | – | 68.7 µM (active) |
| Cn1c(=O)c2[nH]cnc2n(C)c1=O | inactive | – |
| c1ccc2ncccc2c1 | inactive | – |
| CCCCOC(=O)c1ccccc1 | inactive | – |
| CCCCCCCCN(C)C | inactive | – |
| CCCCC(CC)C(=O)OCCOCCOCCOC(=O)C(CC)CCCC (stereo not given) | – | 91.2 µM (active) |
| C[C@]12C=CC(=O)C=C1CC[C@H]1[C@@H]3C[C@@H](O)[C@](O)(C(=O)CO)[C@@]3(C)C[C@H](O)[C@@]12F | inactive | – |
| O=C(O)c1cccc(C[C@@H]2COc3ccc(OCc4nc5cc(F)ccc5s4)cc3[C@@H]2O)c1 | – | 102 µM (active) |
| OC(Cn1cncn1)(Cn1cncn1)c1ccc(F)cc1F | inactive | – |
| OCCOCCOCCO | inactive | – |
| CCCCN1C(=O)[C@@H]([C@H](O)C2CCCCC2)NC(=O)C12CCN(Cc1ccc(Oc3ccc(C(=O)O)cc3)cc1)CC2 | – | 54.3 µM (active) |

assay: APR_HepG2_MicrotubuleCSK_72hr: Apredica 72-hour HepG2 Assay for Microtubule CSK Stabilty (AID 2282919); settings: HepG2 microtubule cytoskeleton, high-content imaging, actives raise or lower the signal
Summary of the method: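 HepG2 cells were exposed 72 hr to compound at 0.39–200 uM in duplicate (0.5% DMSO final), then fixed and permeabilized. Alpha-tubulin immunofluorescence was imaged by high-content microscopy, with bidirectional fitting against DMSO and taxol as positive control.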

| SMILES | outcome |
| --- | --- |
| Cn1c(=O)c2[nH]cnc2n(C)c1=O | inactive |
| CCCCC(CC)C(=O)OCCOCCOCCOC(=O)C(CC)CCCC (stereo not given) | inactive |
| CCCCN1C(=O)[C@@H]([C@H](O)C2CCCCC2)NC(=O)C12CCN(Cc1ccc(Oc3ccc(C(=O)O)cc3)cc1)CC2 | inactive |

assay: APR_HepG2_P-H2AX_24hr: Apredica 24-hour HepG2 Assay for H2AX Phosphorylation (AID 2282920); settings: high-content imaging, actives raise or lower the signal
Summary of the method: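 HCS fluorescence imaging of phospho-H2A.x immunostain (with Hoechst 33342 nuclear counterstain) in HepG2 after 24 hr compound exposure; 10 concentrations, 0.39–200 uM, duplicate wells, 0.5% v/v DMSO. Gain or loss of signal fitted relative to DMSO baseline.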

| SMILES | outcome | AC50 |
| --- | --- | --- |
| CCn1nc(C)c2c1C(=O)NCC(c1ccc(O)cc1)=N2 | inactive | – |
| NC(=O)NN=Cc1ccc([N+](=O)[O-])o1 | – | 72 µM (active) |
| Cn1c(=O)c2[nH]cnc2n(C)c1=O | inactive | – |
| c1ccc2cc3ccccc3cc2c1 | – | 107 µM (active) |
| c1ccc2ncccc2c1 | inactive | – |
| CCCCOC(=O)c1ccccc1 | inactive | – |
| CCCCCCCCN(C)C | inactive | – |
| CCCCC(CC)C(=O)OCCOCCOCCOC(=O)C(CC)CCCC (stereo not given) | inactive | – |
| C[C@]12C=CC(=O)C=C1CC[C@H]1[C@@H]3C[C@@H](O)[C@](O)(C(=O)CO)[C@@]3(C)C[C@H](O)[C@@]12F | inactive | – |
| O=C(O)c1cccc(C[C@@H]2COc3ccc(OCc4nc5cc(F)ccc5s4)cc3[C@@H]2O)c1 | – | 105 µM (active) |
| OC(Cn1cncn1)(Cn1cncn1)c1ccc(F)cc1F | inactive | – |
| OCCOCCOCCO | inactive | – |
| CCCCN1C(=O)[C@@H]([C@H](O)C2CCCCC2)NC(=O)C12CCN(Cc1ccc(Oc3ccc(C(=O)O)cc3)cc1)CC2 | – | 67.8 µM (active) |
